The values that follow come from PubChem BioAssay.

The nature of assay [1]: reducers of endogenous Her2 protein level, primary screen, SKBR3 breast tumor cells, AlphaScreen, ATP viability (AID 461).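 On Her2 level: lower value means less Her2 protein in the cells.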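 On viability: percent of carrier control wells set as 100% viability.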 The following applies: 18-24 h, measured here: SKBR3 viability, ATP luminescence, at 10 µM. In general terms: Bead proximity is the source of the signal in Alpha formats.
Assay [2] addresses Receptor tyrosine-protein kinase erbB-2 (Homo sapiens) (UniProt P04626). The description is as above. The conditions noted are these: 18-24 h, at 10 µM, stronger effect = lower value.
Assay [3] can be described thus: SK-BR-3 cell growth inhibitors, pilot screen, 24 h, human (AID 572;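 active means viability at or below 10% of carrier control in both of two separate runs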;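 further: compound exposure lasted between 18 and 24 h rather than exactly 24 h; 100% = carrier-treated control wells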). The conditions noted are these: SK-BR-3 viability, CellTiter-Glo luminescence, at 10 µM, stronger effect = lower value. On the technique in general: ATP-based viability assays read luminescence as a measure of living cells.
Assay [4] can be described thus: HUVEC growth inhibition – cell-based, human, primary screen (AID 575;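 active means viability at or below 30% in both replicate assays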;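 further: 100% = median of untreated cell wells with 0.1% DMSO on each plate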). The conditions noted are these: HUVEC proliferation, CellTiter-Glo luminescence, 72 h; at 10 µM; stronger effect = lower value.
Assay [5] in a line: growth inhibitors of H69AR lung tumor, primary screen, human, duplicate replicates (AID 580;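 active means viability at or under a set limit in both replicates, limit being median viability minus 3 SD, cut at about 48% in these data, passing the limit was not always enough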;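 further: 100% = mean luminescence of untreated wells and 0% = no signal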). The following applies: H69AR lung tumor cells viability, ATP luminescence, 72 h; at 10 µM; stronger effect = lower value.
Assay [6] is described as follows: reversal of MRP1-mediated doxorubicin resistance, pilot screen, H69AR cells, doxorubicin co-treatment (AID 601;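 active means viability loss from added drug above about 55%, and viability with drug at most 40%, in both replicates, limit read from the data, passing the limit was not always enough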). The following applies: CellTiter-Glo, 72 h, at 10 µM; for differential viability (reversal): stronger effect = higher value.
Assay [7] can be described thus: 384-well plate pilot, post-Golgi transport modulator project, inhibition of yeast transport mutant growth (AID 636; in the data active means inhibition above about 31%). The conditions noted are these: absorbance 615 nm, about 18 h, stronger effect = higher value.
Assay [8] in a line: growth suppression of yeast trafficking mutant, preliminary HTS, modulators of trafficking downstream of Golgi apparatus project, 1536-format plate, OD 615 nm (AID 637; in the data active means inhibition above about 30%). The following applies: yeast transport mutant growth, absorbance 615 nm, 18 h; stronger effect = higher value.
Assay [9] can be described thus: OD615 S. cerevisiae growth inhibition, permissive medium, pilot counter-assay, permissive growth control for S. cerevisiae lifespan shortening project (AID 705;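 active means growth inhibition above 25% in both replicates, a cutoff set 3 SD above the mean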). The following applies: OD615, 24 h, at 10 µM, stronger effect = higher value.
Assay [10] can be described thus: Restrictive medium S. cerevisiae growth inhibition, OD615, pilot screen of yeast lifespan reduction project, restrictive growth control (AID 706;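 active means growth inhibition above a set limit, 3 SD over mean compound inhibition, in both replicates, cut at about 43% in these data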;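 further: modified DeaD lifespan yeast strain shifted to restrictive glucose medium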). The conditions noted are these: OD615, 48 h, at 10 µM, stronger effect = higher value.
The nature of assay [11]: viability gain of MRP-1-high H69AR cells under doxorubicin, pilot screen, MRP-1 activator project, CellTiter-Glo, duplicate (AID 807;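 active means viability increase at or above a cutoff of the median across tested compounds plus 3 SD, cut at about 8.5% in these data, passing the limit was not always enough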;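 further: compound pretreatment 18-22 h then 72 h combined with doxorubicin; 0% = doxorubicin alone and 100% = vehicle without doxorubicin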). The conditions noted are these: H69AR viability with doxorubicin, CellTiter-Glo luminescence; at 10 µM; stronger effect = higher value.
The nature of assay [12]: growth suppression of beta-catenin knockout HCT116, pilot screen, human colon tumor cells (AID 823;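 active means cell viability at or below a set limit in both duplicate runs, the limit being the all-compound median minus 4 SD, cut at about 23% in these data, passing the limit was not always enough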;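 further: 0% = wells killed by 20 µM Hyamine and 100% = untreated DMSO cell wells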). The following applies: CellTiter-Glo, 60 h, at 10 µM, stronger effect = lower value.
Assay [13] is described as follows: growth suppression of PTEN-deleted HCT116, pilot screen, cell-based, HCT116 clonal line, CellTiter-Glo (AID 824;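 active means viability at or below 27.92% in each of two runs, the all-compound median minus 4 SD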;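 further: 0% = 20 µM Hyamine control and 100% = vehicle cell control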). The following applies: 60 h, at 10 µM, stronger effect = lower value.
A short description of assay [14]: inhibitors of the yeast RAM network, pilot screen, dse1pr::URA3 reporter, 5-FOA selection (AID 869;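 active means inhibition over a set limit, the all-compound mean plus 3 SD, in both replicate runs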;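 further: 0% = DMSO wells with no growth and 100% = 10 µM 1-NA-PP1 with full growth; RAM network block rescues cells from 5-FOA so hits raise OD615 growth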). The conditions noted are these: S. cerevisiae dse1pr::URA3 5-FOA growth, OD615, 2 d; at 10 µM; stronger effect = higher value; strain carries analog-sensitive mutant Cbk1 kinase.
Assay [15] in a line: RAM signaling pathway blockade in yeast – S. cerevisiae, Pdr1DBD-CYC8 efflux-inhibited sensitized strain, primary screen (AID 1298;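 active means RAM network inhibition above 8.4% in each of two replicates, 3 SD over the compound average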;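 further: 0% = DMSO untreated cells without growth and 100% = 10 µM 1-NA-PP1 full growth; higher means more yeast growth rescued from 5-FOA killing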). The following applies: S. cerevisiae cbk1-as DSE1-URA3 strain, 5-FOA growth OD615, 2 d; at 50 µM; stronger effect = higher value.
[16] abbreviates: H69AR cells + 2 uM doxorubicin, measured here: viability with 2 uM doxorubicin, stronger effect = lower value.
Setting [17] is: H69AR cells, compound alone cytotoxicity.

Inconclusive results are not listed. Active and inactive are the calls of the source.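 How the source made its calls, unless noted: active means Her2 level under about 52% in both replicate screens, with viability over 70% of control (limit read from the data); inconclusive means Her2 under the limit in one screen only, or viability under 70%; inactive means Her2 level above the set limit.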

Chain of Receptor tyrosine-protein kinase erbB-2 (Homo sapiens) (P04626 whole entry, looked up): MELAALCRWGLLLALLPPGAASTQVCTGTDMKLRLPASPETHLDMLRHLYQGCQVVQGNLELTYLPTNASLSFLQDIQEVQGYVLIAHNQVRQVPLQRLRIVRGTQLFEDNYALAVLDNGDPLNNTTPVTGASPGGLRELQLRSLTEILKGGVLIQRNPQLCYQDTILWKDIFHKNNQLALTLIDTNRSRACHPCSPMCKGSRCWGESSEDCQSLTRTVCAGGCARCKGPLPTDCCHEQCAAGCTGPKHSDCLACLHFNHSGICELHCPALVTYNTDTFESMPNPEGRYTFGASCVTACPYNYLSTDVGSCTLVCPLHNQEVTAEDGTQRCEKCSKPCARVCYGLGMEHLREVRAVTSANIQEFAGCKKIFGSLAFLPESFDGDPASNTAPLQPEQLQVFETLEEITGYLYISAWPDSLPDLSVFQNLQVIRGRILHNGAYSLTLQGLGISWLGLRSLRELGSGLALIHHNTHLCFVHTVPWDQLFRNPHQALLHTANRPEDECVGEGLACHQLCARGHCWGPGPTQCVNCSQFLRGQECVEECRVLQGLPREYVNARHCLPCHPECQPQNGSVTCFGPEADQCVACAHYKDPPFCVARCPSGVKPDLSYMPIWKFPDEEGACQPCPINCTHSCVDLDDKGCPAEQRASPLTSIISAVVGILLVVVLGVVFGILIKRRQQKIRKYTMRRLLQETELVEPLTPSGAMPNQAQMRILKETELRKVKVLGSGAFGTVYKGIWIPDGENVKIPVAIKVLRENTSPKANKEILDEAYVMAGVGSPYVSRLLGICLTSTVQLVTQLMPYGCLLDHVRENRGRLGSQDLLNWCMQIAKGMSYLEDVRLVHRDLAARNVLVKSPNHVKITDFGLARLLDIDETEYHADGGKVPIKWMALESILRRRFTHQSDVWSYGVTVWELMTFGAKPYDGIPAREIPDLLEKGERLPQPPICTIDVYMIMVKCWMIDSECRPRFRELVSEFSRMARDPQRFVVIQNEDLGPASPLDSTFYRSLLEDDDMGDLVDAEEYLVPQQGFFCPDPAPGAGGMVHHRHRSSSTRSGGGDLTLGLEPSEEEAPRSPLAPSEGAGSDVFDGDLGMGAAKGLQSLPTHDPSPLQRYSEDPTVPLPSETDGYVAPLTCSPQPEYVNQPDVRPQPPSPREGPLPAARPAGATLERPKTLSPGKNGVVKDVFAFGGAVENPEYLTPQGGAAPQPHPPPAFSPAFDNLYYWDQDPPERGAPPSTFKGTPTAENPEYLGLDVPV

On to `COc1cccc(-c2nc3n(n2)C(c2ccccc2Cl)C(C(N)=O)=C(C)N3)c1` (stereo not drawn), for which the viability (usually a read-out of living cells in per cent, often relative to untreated cells) in assay [1] is 91%; in assay [3], 91% (inactive); in assay [4], 74.3% (inactive); in assay [5], 90.4% (inactive); in [6] (setting [16]), 75.8%; in [6] (setting [17]), 90.4%. For the same molecule, the figures for the viability in assay [12] and in assay [13] were 82.8% (inactive) and 82.2% (inactive), respectively. Moreover, the Her2 level in assay [2] is 94% (inactive). Also, the differential viability (reversal) in assay [6] (H69AR cells + 2 uM doxorubicin) was 14.6% (inactive). Besides, the inhibition (in general, the change of the read-out against control, counted positive when it falls) is -0.8% (inactive) in [7], -5.17% (inactive) in assay [8] and 0.735% (inactive) in assay [14]. The figures for the growth inhibition in assay [9] and in assay [10] were -7.99% (inactive) and -0.24% (inactive), respectively. In [11], the viability increase was -3.31% (inactive). For the same molecule, the RAM network inhibition in [15] is 3.45% (inactive).

Turning to `Cc1cc(C)cc(N2C(=O)CC(N3CCOCC3)C2=O)c1` (stereo not drawn), the viability was 104% in [1]; 104% (inactive) in assay [3]; 100% (inactive) in [4]; 191% (inactive) in [5]; 92.2% in [6] (setting [16]); 191% in assay [6] (setting [17]). The viability in assay [12] was 102% (inactive); in assay [13], 92.5% (inactive). For the same molecule, the Her2 level in [2] is 84% (inactive). Moreover, the differential viability (reversal) in assay [6] (H69AR cells + 2 uM doxorubicin) was 98.5% (inactive). Further, the inhibition is -1.89% (inactive) in [7], 0.82% (inactive) in assay [8] and 0.41% (inactive) in assay [14]. Moreover, the growth inhibition in assay [9] was -9.16% (inactive); in assay [10], -2.19% (inactive). In addition, the viability increase in assay [11] is -0.95% (inactive). The RAM network inhibition in assay [15] was 0.87% (inactive).

As to `COc1ccc(OC)c(C(=O)c2ccc(C(=O)O)cc2)c1`, the viability in assay [1] is 120%; in [3], 120% (inactive); in assay [4], 87.2% (inactive); in assay [5], 103% (inactive); in [6] (setting [16]) it was 96.5%; in assay [6] (setting [17]), 103%. In addition, the viability was 105% (inactive) in assay [12] and 103% (inactive) in assay [13]. Also, in [2], the Her2 level was 107% (inactive). The differential viability (reversal) in [6] (H69AR cells + 2 uM doxorubicin) is 6.11% (inactive). For the same molecule, the inhibition in [7] is -3.73% (inactive); in assay [8], 1.94% (inactive); in [14] it was 1.67% (inactive). The growth inhibition is -10.1% (inactive) in assay [9] and -16.1% (inactive) in assay [10]. Moreover, the viability increase in [11] was 0.88% (inactive). The RAM network inhibition in assay [15] was 0.12% (inactive).

For `Cc1noc(/C=C/N(C)C)c1S(=O)(=O)N1CCc2ccccc21`, the viability in assay [1] is 99%; in assay [3] it was 99% (inactive); in assay [4], 67.4% (inactive); in assay [5], 75.7% (inactive); in assay [6] (setting [16]) it was 95.9%; in [6] (setting [17]), 75.7%. For the same molecule, the figures for the viability in assay [12] and in assay [13] were 84.4% (inactive) and 68.7% (inactive), respectively. The Her2 level in [2] was 106% (inactive). Further, the differential viability (reversal) in assay [6] (H69AR cells + 2 uM doxorubicin) is -20.2% (inactive). Besides, the inhibition in [7] is 0.13% (inactive); in assay [8] it was -3.83% (inactive); in assay [14], 1.65% (inactive). Moreover, the growth inhibition was -22.4% (inactive) in assay [9] and -28.7% (inactive) in [10]. Further, the viability increase in assay [11] is -6.84% (inactive). In addition, the RAM network inhibition in assay [15] is 10% (inactive).

As to `C=CCSc1nnc(-c2cccnc2)o1`, the viability is 95% in [1]; 95% (inactive) in assay [3]; 103% (inactive) in assay [4]; 96.9% (inactive) in assay [5]; 87.8% in assay [6] (setting [16]); 96.9% in assay [6] (setting [17]). Further, the viability in assay [12] and in assay [13] was 101% (inactive) in each case. Besides, the Her2 level in assay [2] was 99.5% (inactive). Further, the differential viability (reversal) in assay [6] (H69AR cells + 2 uM doxorubicin) is 9.17% (inactive). For the same molecule, the values for the inhibition in assay [7], in assay [8] and in assay [14] were -5.6% (inactive), 9% (inactive) and 0.94% (inactive), respectively. Further, the growth inhibition in [9] was -1.77% (inactive); in assay [10], 7.71% (inactive). Besides, in [11], the viability increase was -1.02% (inactive). The RAM network inhibition in assay [15] was 0.16% (inactive).

`COc1ccc(N2CCN(C(c3ccccc3)c3sc4nc(C)nn4c3O)CC2)cc1` (stereo not drawn): the viability in [1] is 91.5%; in assay [3] it was 91.5% (inactive); in [4], 82.2% (inactive); in assay [5] it was 90% (inactive); in assay [6] (setting [16]), 98.4%; in assay [6] (setting [17]), 90%. In addition, the viability in [12] is 96.8% (inactive); in assay [13], 97.3% (inactive). In addition, the Her2 level in [2] is 101% (inactive). Also, the differential viability (reversal) in [6] (H69AR cells + 2 uM doxorubicin) is -8.41% (inactive). Further, the inhibition in assay [7] is -4.93% (inactive); in assay [8], -2.17% (inactive); in [14], 2.81% (inactive). In addition, the growth inhibition in [9] is 1.81% (inactive); in assay [10] it was -0.505% (inactive). Moreover, the viability increase in assay [11] was -1.28% (inactive). The RAM network inhibition in [15] was -0.02% (inactive).

`COc1ccc(C(=O)NCc2nnc(SC)n2C2CCCCC2)cc1`: the viability in assay [1] is 104%; in assay [3], 104% (inactive); in assay [4] it was 81.2% (inactive); in [5], 92% (inactive); in [6] (setting [16]), 82.5%; in [6] (setting [17]), 92%. For the same molecule, the viability is 99.8% (inactive) in assay [12] and 96.4% (inactive) in assay [13]. Further, in assay [2], the Her2 level was 91% (inactive). Besides, the differential viability (reversal) in [6] (H69AR cells + 2 uM doxorubicin) is 9.5% (inactive). Also, the inhibition in assay [7] is -3.33% (inactive); in assay [8], -3.44% (inactive); in assay [14] it was 1.08% (inactive). The results for the growth inhibition in assay [9] and in assay [10] were -4.53% (inactive) and 3.39% (inactive), respectively. For the same molecule, in [11], the viability increase is -1.51% (inactive). For the same molecule, the RAM network inhibition in assay [15] was 2.76% (inactive).

With `CCOC(=O)c1[nH]c(C)c(C(=O)Nc2ccc(Cl)cc2)c1C`, the viability is 88.5% in assay [1]; 88.5% (inactive) in [3]; 73.3% (inactive) in assay [4]; 85.9% (inactive) in assay [5]; 93% in [6] (setting [16]); 85.9% in assay [6] (setting [17]). For the same molecule, the viability in [12] is 96.7% (inactive); in assay [13], 95.2% (inactive). In assay [2], the Her2 level was 109% (inactive). Further, the differential viability (reversal) in assay [6] (H69AR cells + 2 uM doxorubicin) is -7.14% (inactive). Further, the inhibition in [7] is 1.92% (inactive); in assay [8] it was 0.17% (inactive); in assay [14] it was 1.79% (inactive). The growth inhibition in assay [9] was -1.96% (inactive); in assay [10] it was 2.55% (inactive). Also, the viability increase in assay [11] is 2.64% (inactive). Further, in [15], the RAM network inhibition is 3.1% (inactive).

Take `Cc1ccnc(NC(=O)C2CCC(CNc3c(N4CCCC4)c(=O)c3=O)CC2)c1` (stereo not drawn): the viability in assay [1] was 93%; in assay [3] it was 93% (inactive); in assay [4] it was 92.2% (inactive); in [5], 90.2% (inactive); in assay [6] (setting [16]) it was 89%; in assay [6] (setting [17]) it was 90.2%. Also, the viability was 72.4% (inactive) in assay [12] and 71.6% (inactive) in assay [13]. Besides, the Her2 level in [2] was 93.5% (inactive). In addition, in [6] (H69AR cells + 2 uM doxorubicin), the differential viability (reversal) is 1.23% (inactive). The inhibition was -0.64% (inactive) in [7], -3.83% (inactive) in [8] and 0.595% (inactive) in assay [14]. Also, the growth inhibition in [9] is -3.06% (inactive); in [10], 4.16% (inactive). In addition, the viability increase in assay [11] is -1.61% (inactive). Besides, the RAM network inhibition in assay [15] is -0.21% (inactive).
